Compound activity deposited in PubChem BioAssay by National Center for Advancing Translational Sciences (NCATS).
In the library only some 5.9% were active in any assay of this set; here they are far more common.
rTrxR1 inhibitor – qHTS Assay for Inhibitors of Mammalian Selenoprotein Thioredoxin Reductase 1 (TrxR1): qHTS; Thioredoxin reductase 1, cytoplasmic (Rattus norvegicus), O89049; recombinant rTrxR1, NADPH fluorescence consumption, selenite substrate; Potency, µM (highest dose often 114 µM), actives largely listed as inhibitors; actives 1% (n = 390,000); also: nearly all actives have a fitted effect of over 65% in size
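Rat TrxR1 (90 nM in the dispensed reagent) was pre-reduced with 400 uM NADPH for 5 min at room temperature, then incubated with compound for 15 min. After 400 uM selenite was added, NADPH fluorescence (Ex 340/Em 450 nm) was followed for 8 min.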
GALK inhibitor – qHTS Assay for Inhibitors of Human Galactokinase (GALK) | Purified GALK, Kinase-Glo residual ATP luminescence | Potency, µM (top dose mostly 57.5 µM), most hits filed as inhibitors | actives 0.007% (n = 270,000)
Target sequence (P51570 whole entry, looked up): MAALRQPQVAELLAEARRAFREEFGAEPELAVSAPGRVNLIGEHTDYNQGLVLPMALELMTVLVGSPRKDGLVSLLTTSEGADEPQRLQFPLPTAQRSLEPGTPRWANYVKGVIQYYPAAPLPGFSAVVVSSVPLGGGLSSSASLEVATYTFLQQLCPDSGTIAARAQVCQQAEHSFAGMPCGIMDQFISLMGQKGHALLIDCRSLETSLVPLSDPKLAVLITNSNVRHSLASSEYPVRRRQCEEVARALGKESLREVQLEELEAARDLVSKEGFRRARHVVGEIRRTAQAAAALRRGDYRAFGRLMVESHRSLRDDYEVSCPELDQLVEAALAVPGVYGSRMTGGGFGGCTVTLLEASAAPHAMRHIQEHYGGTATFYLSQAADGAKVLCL
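Galactose (100 uM) and ATP (35 uM) were turned over by 5 nM GALK for 1 h at RT. Kinase-Glo Plus then converted the remaining ATP into a luminescent signal.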
FBPA coupling cs – qHTS Assay for Inhibitors of Fructose-1,6-bisphosphate Aldolase from Giardia Lamblia: Coupling assay counterscreen; AID 2472, 2010; coupling enzyme system counterscreen, AmpLite Red fluorescence; actives 0.67% (n = 290,000); activity change, negative = inhibition, % at 58.2 µM, hits read low; in the data active = activity change below about -30%
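Counterscreen of the coupled detection system alone, without aldolase: glyceraldehyde-3-phosphate coupling enzymes plus AmpLite Red readout. Compounds at 57.5 uM final, 10 min RT preincubation, 20 min RT reaction, fluorescence 525/598 nm.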
RORgamma inh – qHTS for inhibitors of ROR gamma transcriptional activity. Nuclear receptor ROR-gamma (Mus musculus), P51450. Drosophila S2 Gal4-RORgamma UAS-luciferase reporter, 20 h. Potency, µM (series often up to 53.6 µM), most hits filed as inhibitors. actives 5.4% (n = 310,000). AID 2551, 2010; also: nearly all actives have a fitted effect of over 60% in size
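Stable Schneider cell line, Gal4 DNA-binding domain fused to ROR gamma, UAS-luciferase. Cmpd 1 hr RT → CuSO4 700 uM final → 20 hr RT → luciferase reagent 10 min → luminescence.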
VP16 counter – VP16 counterscreen qHTS for inhibitors of ROR gamma transcriptional activity | Drosophila S2 Gal4-VP16 UAS-luciferase, luminescence, 20 h | Potency, µM (titrated, usually from 53.6 µM), hits mostly inhibitors | actives 3.5% (n = 310,000) | AID 2546, 2010;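 also: Gal4-VP16 expression switched on by copper sulfate through the metallothionein promoter; nearly all actives have a fitted effect of over 50% in size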
TrxR1 substrate – qHTS Assay for Substrates of Mammalian Selenoprotein Thioredoxin Reductase 1 (TrxR1): qHTS; purified TrxR1 substrate turnover, NADPH consumption readout; AID 588456, 2011; Potency, µM (titrated, usually from 114 µM); actives 0.01% (n = 390,000); Thioredoxin reductase 1, cytoplasmic (Rattus norvegicus), O89049; also: nearly all actives have a fitted effect of over 50% in size
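Rat TrxR1, dispensed at 90 nM, was prereduced with 400 uM NADPH (final) for 5 min at ~22 deg C, then incubated with compound 15 min before 400 uM selenite. A first-read NADPH fluorescence drop versus no-compound background flagged substrates.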
Hits are given with their value; n = inactive; u = inconclusive; x = no result given; [ ] = remark or other dose. Unless noted, calls follow the shape of the dose curve; as a rule, active = well fitted curve in the direction sought with a large enough effect; inconclusive = small, poorly fitted or top-dose-only effect, or another doubt; inactive = no such curve, though single readings can be large; an effect the other way counts as inactive or inconclusive.

SMILES	rTrxR1 inhibitor	GALK inhibitor	FBPA coupling cs	RORgamma inh	VP16 counter	TrxR1 substrate
CCNC(=S)NS(=O)(=O)c1ccc(Cl)cc1	u	n	n	22µM	n[0.365 µM]	n
Cc1cccc(C(=O)NC(=S)N2CCN(C)CC2)c1	n	n	n	1.3µM	8.9µM	n
COc1cccc(/C=N/NC(=S)NC2CC3CCC2C3)c1OC (stereo unspecified)	n	n	n	1.6µM	2.8µM	n
O=c1[nH]c(-c2ccccn2)nc2ccccc12	n	n	n	3.98µM	7.08µM	n
COc1ccc(Cl)cc1NC(=S)Nc1ccccc1F	n	n	n	u	u	n
Cc1ccc(/C=N/NC(=O)c2nnn(-c3nonc3N)c2-c2ccc3c(c2)OCO3)s1	n	n	n	7.08µM	7.94µM	n
Cn1c(C(C#N)C(=O)c2sc3ccccc3c2Cl)nc2ccccc21 (stereo unspecified)	n	n	n	1.8µM	4.5µM	n
CCN(CC)CCNC(=O)c1ccc(NC(=O)c2cc(-c3ccco3)nc3ccccc23)cc1	u	n	x	n	n	n
S=C(NCc1ccccc1)NC1CCCc2ccccc21 (stereo unspecified)	n	n	n	2.5µM	11µM	n
COc1cc(OC)cc(C(=O)Nc2ccc(CN3CCCCC3)cc2)c1	n	n	n	n	n	n
Cc1ccc2nc(-c3ccc(N4CCOCC4)cc3)c(Nc3ccccc3C)n2c1	n	x	x	x	x	n
COc1ccc(Cl)cc1-c1n[nH]c(=S)n1Cc1ccccc1	n	n	n	5.01µM	5.01µM	n
CC(C)N(Cc1ccccc1)C(=O)C1CCCN(c2ncnc3c2nc2n3CCCCC2)C1 (stereo unspecified)	n	n	x	n	n	n
O=S(=O)(Nc1cccc2cccnc12)c1ccc(S(=O)(=O)N2CCCC2)cc1	n	n	n	2.51µM	5.01µM	n
Cc1nc2c(O)cccc2c(=O)[nH]1	x	x	n	n	n	x
Cc1ccc(-c2ccc(/C=N/NC(=O)CN3CCCC3)o2)cc1Cl	n	n	n	11µM	n	n
COc1ccc(C(=O)NC2CCCCCCC2)cc1OC	n	x	x	x	x	n
CCOC(=O)N/N=C1\CCc2ccccc21	n	n	n	n	n	n
COc1ccc(NS(=O)(=O)c2ccc3ccccc3c2)c2ncccc12	n	n	n	0.708µM	1.12µM	n
COc1ccc(N2C(=S)N=C(Nc3cccc(C)c3)C23CCCCC3)cc1	n	n	n	2.2µM	6.3µM	n
COc1ccc(NC(=O)CN2C(=O)NC3(CCCCC3C)C2=O)cc1OC (stereo unspecified)	n	x	x	x	x	n
COc1ccc(-c2nc3ccccc3o2)cc1NC(=O)COc1c(C)cc(Cl)cc1Cl	n	x	x	x	x	n
C/C(=N\NC(=S)NCCc1ccccc1)c1ccc(C#N)cc1	n	n	n	4µM	8.9µM	n
COc1cc(NC(=S)N2CCC(C(O)(c3ccccc3)c3ccccc3)CC2)cc(OC)c1	n	x	n	14µM	u	n
O=C(c1ccccn1)N1CCN(S(=O)(=O)c2ccc(F)cc2)CC1	n	n	n	n	n	n
SMILES	rTrxR1 inhibitor	GALK inhibitor	FBPA coupling cs	RORgamma inh	VP16 counter	TrxR1 substrate
CN(C)S(=O)(=O)c1ccc(NC(=S)NC(=O)c2ccc(Br)o2)cc1	x	n	n	11µM	u	x
CC(=O)N1c2ccc(S(=O)(=O)NCC3CCC(C(=O)Nc4cc(C)ccn4)CC3)cc2CC1C (stereo unspecified)	n	n	n	u	7.1µM	n
CC(=O)CSc1ncnc2sc3c(c12)CCCC3	n	n	n	n	n	n
Cc1c(Cl)c(C(=O)Nc2nc3ccccc3n2CCN2CCCCC2)nn1C	x	n	n	u	n	x
CC(C)CC(C(=O)NCC1CCN(Cc2ccc(F)cc2)CC1)N1Cc2ccccc2C1=O (stereo unspecified)	n	x	x	x	x	n
COC(=O)c1cnn(C(=O)c2ccccc2Br)c1N	n	n	-37.4	n	n	n
Cc1cccc(-c2nc(CSCC(=O)NCCc3ccc(Cl)cc3)c(C)o2)c1	n	x	x	x	x	n
